# aSyn 5UTR act = Activators via SNCA 5'UTR binding, MLPCN. 300,000 tested, 7.1% active. AID 1814. alpha-synuclein 5'UTR reporter, activators screen. activity score, % (tested at 7.5 µM), hits read low; in the data active = activity score below about -60%
# The depositor's hits bear a star. These entries were drawn from the full list.
SMILES,aSyn 5UTR act
c1ccc2c(c1)NC1(CCCC1)n1c-2nc2ccccc21,-141.5*
O=C(NCCc1ccccc1)c1ccccc1NC(=O)C1CCCCC1C(=O)O (stereo not drawn),-146.3*
Cc1ccc(/C=C\c2nccc3c2[nH]c2ccccc23)cc1,-124.8*
COc1ccc(-c2csc(NC(=O)C3=NN(c4ccccc4)C(=O)CC3)n2)cc1,-85.9*
CCN(CC)S(=O)(=O)c1cccc(C(=O)N/N=C/c2cccc(O)c2O)c1,65.7
O=C(Nc1ccc(Cl)c(Cl)c1)c1ccc(Cl)c(Cl)c1,-101.7*
Cc1ccc2nc(NC(=O)Cn3cc4c(n3)CCCCC4)sc2c1,-108.0*
CCN(CC)c1ccc(/C=N/NC(=O)Nc2nonc2N)cc1,-77.7*
NC(=O)c1ccc(-n2nnnc2Oc2ccccc2C(=O)N2CCOCC2)cc1,-107.6*
Cc1cccc(-c2cc3nc4c(c(NCc5ccco5)n3n2)CCCC4)c1,-92.5*
Cc1cccc(-c2nc(C#N)c(N3CCCCCC3)o2)c1,-68.3*
CCOc1ccc(-c2nnc(-c3ccncc3)o2)cc1,-63.2*
Cc1nn(C)c(C(=O)Nc2ccc(Br)cc2F)c1Br,-110.1*
O=C(Nc1ccccc1O)c1ccc(NC(=O)C2CC2)cc1,-805.0*
O=C(Cn1sc2ccccc2c1=O)NC12CC3CC(CC(C3)C1)C2,-91.8*
O=C(/C=C/c1ccccc1)NCCC1=CCCCC1,-193.8*
Clc1ccc(C2=NNC(=NCC3CCCO3)SC2)cc1 (stereo not drawn),-73.1*
CCCCOC(=O)Nc1cccc(C(=O)OCC)c1,-68.0*
COc1ccccc1OCc1cc(-c2ccccc2)no1,-224.5*
COc1ccc(C(=O)c2cc([N+](=O)[O-])ccc2N2CCOCC2)cc1,58.3
Cc1ccc(NCc2ccccc2O)cc1C,-116.5*
CC(=O)O[C@]1(C(C)=O)CC[C@H]2[C@@H]3C=CC4=CC(=O)C=C[C@]4(C)[C@H]3CC[C@@]21C,-83.0*
COc1ccc2[nH]c(=O)c(-c3noc(-c4ccccc4)n3)cc2c1,-121.4*
CC(=O)c1ccc(-c2nc3ccccc3n2C)o1,-142.5*
COc1ccc(N(C)C2=NS(=O)(=O)c3ccccc32)cc1,-70.4*
SMILES,aSyn 5UTR act
Cc1ccc(CNC(=O)Nc2cccc(C)c2)cc1,-117.1*
Cc1ccc2nc(C(O)C(O)c3nc4ccc(C)cc4[nH]3)[nH]c2c1 (stereo not drawn),-159.0*
Cc1csc(N/N=C/c2ccccn2)n1,68.7
CCOC(=O)c1ccc2nc(NC(=O)C(C)C)sc2c1,-112.6*
Cc1cc2n(n1)SC(Nc1ccc(F)c(Cl)c1)N2 (stereo not drawn),-76.9*
Cc1ccc(-n2nc3c(=O)n(CCCC(=O)NCc4ccc(Cl)cc4)nc(C)c3c2C)cc1,62.2
C[C@@H]1CN(C(=O)c2cc(COc3cccc(C(F)(F)F)c3)on2)C[C@H](C)O1,-138.0*
Cc1ccc(C(=O)Nc2cccc(C(=O)N3CCN(C)CC3)c2)cc1,-97.8*
COc1ccc(C(=O)COC(=O)c2cccc(-n3cnnn3)c2)c(OC)c1,-103.9*
CC(C)c1cc(CNC(=O)CCc2nnc(CCCc3ccccc3)o2)on1,-76.9*
CNC(=O)c1sc(-c2ccccc2)nc1C,-78.1*
Cc1cccc(NC(=S)NNC(=O)c2csc3c2CCCC3)c1,-125.3*
O=C(Nc1ccc2c(c1)oc1ccccc12)c1ccc2c(c1)OCO2,-232.7*
CCN(CC)CCN1C(=O)C(=O)/C(=C(/O)c2ccc(OC(C)C)cc2)C1c1cccs1 (stereo not drawn),-122.2*
COc1cccc(C=O)c1OCCCOc1cccc2cccnc12,-128.6*
O=C(Nc1cccc(-c2csc(Nc3ccccc3)n2)c1)c1ccccc1,-142.3*
Cc1ccccc1NC(=S)c1nc2ccccc2[nH]1,-144.9*
Clc1ccccc1Cn1nnc(-c2cccs2)n1,-99.6*
Cc1ccc(C(C)C)c(OCc2ccc(C(=O)N/N=C/c3cccc(O)c3O)cc2)c1,108.5
C(=N\Nc1nccc(-c2cccnc2)n1)/c1ccccc1,-108.0*
Cc1cccc(-n2cnc3cc(C(=O)N4CCCCC4)ccc32)c1,-74.0*
COc1ccc2nc3cc(Cl)ccc3c(Nc3cc(CN4CCCC4)c(O)c(CN4CCCC4)c3)c2n1,104.4
COc1ccc(/C=C/c2cc(C(=O)O)c3ccccc3n2)cc1,80.6
Cc1ccc(NC(=O)c2nc3nccc(C)n3n2)c(C)c1,-63.7*
CC1C2CC(C/C2=N/NC(=O)c2cccs2)C1(C)C (stereo not drawn),-73.6*
SMILES,aSyn 5UTR act
Cc1ccc2nc(-c3cc(N)cc(N)c3)oc2c1,62.5
O=[N+]([O-])c1ccccc1N/N=C/c1cc2ccccc2nc1Cl,-205.9*
Cc1nc2ncccn2c1-c1csc(Nc2ccc(N(C)C)cc2)n1,70.2
Cc1nc2cc(NCc3ccc(Cl)cc3)ccc2n1C,-66.8*
CS(=O)(=O)N1CCN(c2ccc(NC(=O)c3ccc(Br)o3)cc2)CC1,-123.4*
CCc1ccc(-c2ccc(SCC(=O)NCC3CCCO3)nn2)cc1 (stereo not drawn),-94.5*
CC(=O)Nc1ccc(S(=O)(=O)NC(CC(=O)NCCc2ccccc2)C(C)C)cc1 (stereo not drawn),-109.4*
O=c1c2c3c(sc2nc2sc(CN4CCCCC4)cn12)CCCC3,-87.0*
CCCCCOC(=O)c1[nH]c2c(c1C)C(=O)C(C(=O)OC)C(C)C2 (stereo not drawn),-73.2*
CC1CCCN(C(=O)CSCC(=O)Nc2nc(-c3cccs3)cs2)C1 (stereo not drawn),-75.6*
Cc1cc(C(=O)N/N=C/c2cc(Br)ccc2OC(=O)c2ccccc2Cl)n[nH]1,58.3
Cc1ccc2c(COC(=O)C34CC5CC(CC(C5)C3)C4)cc(=O)oc2c1,-152.3*
CCOC(=O)c1cc2nc(Nc3ccc(OC)cc3)sc2s1,-83.2*
O=C(Nc1ccc(N2CCCCC2)cc1)c1cccnc1,-148.9*
O=C(Cn1nnc2ccccc21)c1ccc(Br)cc1,-82.2*
CC(C)c1ccc2c(c1)C(c1ccc(N3CCOCC3)cc1)=NNC(c1cccs1)=N2,-103.5*
O=C(Nc1ccc(NC(=O)c2ccco2)cc1)c1cnccn1,-67.0*
Cc1cc(NC(=O)c2cc(C(C)C)on2)no1,-139.8*
COc1ccccc1C(=O)Nc1nnc(CCc2ccccc2)s1,-213.2*
CC1=NN(C(N)=S)C(=O)C1N=Nc1cccc([N+](=O)[O-])c1 (stereo not drawn),-121.2*
CCN(Cc1cnn(C)c1)C(=O)c1cc(COc2ccc3c(c2)CCCC3)on1,-72.7*
Nc1c(-c2ccc(Cl)cc2)cnc2c(-c3ccc(F)cc3)cnn12,-95.2*
CN(C)S(=O)(=O)c1ccc(C(=O)Nc2nc(-c3cc4ccccc4o3)cs2)cc1,-136.9*
COc1cccc(C(=O)Nc2nc3c(c(=O)[nH]2)CCCC3)c1,-96.7*
Cn1cc(C(=O)N2CCc3ccccc32)cn1,-63.0*
SMILES,aSyn 5UTR act
O=S(=O)(c1ccc(N2CCCC2)cc1)C(F)(F)F,-149.4*
O=C(CN1CCOCC1)Nc1nc2ccc([N+](=O)[O-])cc2s1,-62.3*
CC(=O)c1sc(NC(=O)c2ccccc2C)nc1C,-87.7*
C/C=C/C=C/C(=O)Nc1nccs1,-77.4*
CCOC(=O)N1CCN(C(=O)c2nc3ccccc3s2)CC1,-92.7*
CSCc1ccc(C(=O)NCCSc2ccc(Br)cc2)cc1,-96.2*
Cc1oc(-c2ccc3ccccc3c2)nc1CN(C)C(C)c1ccncn1 (stereo not drawn),-80.4*
O=C(N=C1N=C2C=CC(Br)=CN2Cc2ccccc21)c1ccc([N+](=O)[O-])cc1[N+](=O)[O-],-105.7*
CC(C)(C)n1nc(-c2ccc(Cl)cc2)c2c(N)ncnc21,104.6
COc1ccc(Nc2nc(N)c([N+](=O)[O-])c(NC3CCCCC3)n2)cc1,61.8
c1ccc(-c2ccc(CN3CCSCC3)cc2)cc1,-87.9*
COc1ccc(-c2cc(C(=O)N3CCCC3)no2)cc1OC,-122.9*
O=C(OCc1nnc(-c2ccccc2)o1)C12CC3CC(CC(Br)(C3)C1)C2,-105.0*
COc1ccnc(N2CCN(c3ccccc3)CC2)c1C#N,-80.4*
Cc1ccnc(Sc2ccc([N+](=O)[O-])cn2)n1,-72.3*
O=C(NCc1cccs1)c1cc2c(s1)CCCC2,-142.1*
OCCN(Cc1ccccc1)CC(O)COc1ccc(-c2ccccc2)cc1 (stereo not drawn),-96.5*
Fc1cccc2sc(N3CCOCC3)nc12,-79.7*
